This passage reports AC50 and outcome results from PubChem BioAssay (EPA / NIEHS).

In general, AC50 refers to the concentration giving half of the maximal activity seen.

In assay [1] the target is Estrogen receptor (Homo sapiens) (UniProt P03372). Briefly: ATG_hERa_XSP1: Attagene TRANS-FACTORIAL Multi-Species (XSP1) HepG2 Assay for human Estrogen Receptor (ESR1) (AID 2283780). The gist of the method: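 Reporter transcripts from multiplexed GAL4-UAS units driven by NR-Gal4 chimeras in transiently transfected HepG2 were measured by RT-PCR with capillary electrophoresis 24 h post-dose, with 3 nM 6-alpha-fluorotestosterone present; gain-of-signal relative to DMSO.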
Sequence of Estrogen receptor (Homo sapiens) (P03372 whole entry, looked up, the tested form may be a part): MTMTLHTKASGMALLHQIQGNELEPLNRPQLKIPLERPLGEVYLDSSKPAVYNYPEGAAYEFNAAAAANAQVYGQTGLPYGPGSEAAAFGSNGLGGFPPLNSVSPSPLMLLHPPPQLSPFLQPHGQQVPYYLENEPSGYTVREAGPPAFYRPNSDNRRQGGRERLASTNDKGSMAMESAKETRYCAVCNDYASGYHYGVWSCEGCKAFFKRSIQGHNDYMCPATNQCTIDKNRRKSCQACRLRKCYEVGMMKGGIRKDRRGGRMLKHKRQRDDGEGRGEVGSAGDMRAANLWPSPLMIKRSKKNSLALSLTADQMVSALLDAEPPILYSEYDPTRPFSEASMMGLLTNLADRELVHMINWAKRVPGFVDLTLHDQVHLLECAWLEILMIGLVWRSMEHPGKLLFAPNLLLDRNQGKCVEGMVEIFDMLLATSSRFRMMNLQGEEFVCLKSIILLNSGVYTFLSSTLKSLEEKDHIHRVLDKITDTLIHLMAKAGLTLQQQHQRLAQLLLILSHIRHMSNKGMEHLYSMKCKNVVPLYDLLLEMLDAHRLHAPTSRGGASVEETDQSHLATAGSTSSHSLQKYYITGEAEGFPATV

The test system of assay [2] is turtle Estrogen Receptor (ESR1), gene 101933533. Nature of the assay: ATG_trERa_XSP1: Attagene TRANS-FACTORIAL Multi-Species (XSP1) HepG2 Assay for turtle Estrogen Receptor (ESR1) (AID 2283781). The gist of the method:
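Transactivation measured 24 h post-dose as reporter mRNA (RT-PCR, fluorescent capillary electrophoresis) from an NR-Gal4 turtle ER construct in HepG2. Medium included 3 nM 6-alpha-fluorotestosterone; increase over DMSO fitted.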

Assay [3] relates to turtle Androgen Receptor (AR), gene 101947425. Briefly: ATG_trAR_XSP1: Attagene TRANS-FACTORIAL Multi-Species (XSP1) HepG2 Assay for turtle Androgen Receptor (AR) (AID 2283786). The gist of the method:
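Partial androgen stimulation is provided by 3 nM 6-alpha-fluorotestosterone in a multi-species trans-factorial panel expressing a turtle AR–GAL4 fusion in HepG2. After 24 h, reporter mRNA is measured by RT-PCR and capillary electrophoresis and fitted upward against DMSO.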

For assay [4], the target named is GAL4 Transcription Factor (Internal Marker), GAL4 (gene 855828) (UniProt P04386). Briefly: ATG_GAL4_XSP1: Attagene TRANS-FACTORIAL Multi-Species (XSP1) HepG2 Assay for GAL4 Transcription Factor (Internal Marker) (AID 2283789). The method, boiled down: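 This background-control endpoint measures GAL4-driven reporter mRNA via RT-PCR and capillary electrophoresis of labelled fragments. Transiently transfected HepG2 cells were treated 24 h, with 3 nM 6-alpha-fluorotestosterone included, and gain-of-signal was fitted against DMSO.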
Sequence of GAL4 Transcription Factor (Internal Marker), GAL4 (gene 855828) (P04386 whole entry, looked up, the tested form may be a part): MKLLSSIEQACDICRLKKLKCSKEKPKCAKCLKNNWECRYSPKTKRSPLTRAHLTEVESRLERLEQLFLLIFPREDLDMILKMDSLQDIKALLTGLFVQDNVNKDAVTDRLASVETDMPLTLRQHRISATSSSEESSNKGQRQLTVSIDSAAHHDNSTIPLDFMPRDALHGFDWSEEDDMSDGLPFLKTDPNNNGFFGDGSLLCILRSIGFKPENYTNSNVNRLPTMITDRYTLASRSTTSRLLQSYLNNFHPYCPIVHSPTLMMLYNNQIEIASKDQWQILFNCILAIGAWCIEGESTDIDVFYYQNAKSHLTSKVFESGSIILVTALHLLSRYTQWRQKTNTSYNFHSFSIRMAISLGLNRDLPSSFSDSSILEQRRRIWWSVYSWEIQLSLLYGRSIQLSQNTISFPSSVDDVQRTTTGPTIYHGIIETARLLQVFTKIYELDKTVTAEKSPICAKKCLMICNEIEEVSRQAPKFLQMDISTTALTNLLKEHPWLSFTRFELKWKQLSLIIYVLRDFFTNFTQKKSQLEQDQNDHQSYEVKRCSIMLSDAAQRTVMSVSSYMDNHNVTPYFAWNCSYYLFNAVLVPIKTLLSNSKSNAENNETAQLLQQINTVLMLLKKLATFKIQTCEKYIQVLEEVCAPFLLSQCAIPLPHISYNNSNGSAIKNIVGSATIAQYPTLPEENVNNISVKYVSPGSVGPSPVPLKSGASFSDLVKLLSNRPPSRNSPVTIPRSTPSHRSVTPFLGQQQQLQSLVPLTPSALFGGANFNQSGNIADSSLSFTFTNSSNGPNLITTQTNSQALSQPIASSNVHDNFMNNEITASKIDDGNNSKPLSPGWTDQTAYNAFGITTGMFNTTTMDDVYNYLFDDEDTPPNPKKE

Assay [5] is described as follows: ATG_M_06_XSP1: Attagene TRANS-FACTORIAL Multi-Species (XSP1) HepG2 Assay for M06 Transcription Factor (Internal Marker) (AID 2283790). The gist of the method:
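This background-control readout tracks M06 reporter mRNA, measured by RT-PCR and capillary electrophoresis. HepG2 cells transiently carrying the GAL4-UAS reporter panel were dosed for 24 h with 3 nM 6-alpha-fluorotestosterone added for partial AR stimulation; increases were scored relative to DMSO.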

Assay [6] is described as follows: ATG_M_61_XSP1: Attagene TRANS-FACTORIAL Multi-Species (XSP1) HepG2 Assay for M61 Transcription Factor (Internal Marker) (AID 2283797). The gist of the method: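 Background-control readout: reporter transcripts measured by RT-PCR and capillary electrophoresis 24 h after dosing transiently transfected HepG2 multi-reporter cells, with 3 nM 6-alpha-fluorotestosterone present. Fitted in the positive direction relative to DMSO.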

A short description of assay [7]: ATG_M_19_XSP1: Attagene TRANS-FACTORIAL Multi-Species (XSP1) HepG2 Assay for M19 Transcription Factor (Internal Marker) (AID 2283798). The method, boiled down: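 Readout is reporter mRNA induction quantified via RT-PCR, 6-FAM labeling, HpaI digestion and capillary electrophoresis, fitted in the positive direction versus DMSO baseline. Transfected HepG2 cells exposed 24 h, medium including 3 nM 6-alpha-fluorotestosterone.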

Assay [8] in a line: ATG_M_32_XSP1: Attagene TRANS-FACTORIAL Multi-Species (XSP1) HepG2 Assay for M32 Transcription Factor (Internal Marker) (AID 2283799). The method, boiled down:
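Reporter transcripts from the M32 internal-control unit measured by RT-PCR, FAM labelling, HpaI digestion and capillary electrophoresis after 24 h compound exposure of transfected HepG2, 3 nM 6-alpha-fluorotestosterone included; DMSO baseline, positive-direction fit.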

Assay [9] has as its target mouse Peroxisome Proliferator-activated Receptor gamma (PPARg), Pparg (gene 19016) (UniProt P37238). Briefly: ATG_mPPARg_XSP1: Attagene TRANS-FACTORIAL Multi-Species (XSP1) HepG2 Assay for mouse Peroxisome Proliferator-activated Receptor gamma (PPARg) (AID 2283802). The gist of the method: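 Readout is reporter mRNA induction, measured by RT-PCR with 6-FAM labelling, HpaI digestion and capillary electrophoresis, 24 h post-dose relative to DMSO. Transient multi-reporter transfection of human HepG2 with mouse PPARg–GAL4 fusion; 3 nM 6-alpha-fluorotestosterone included.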

Assay [10] deals with Nuclear receptor subfamily 1 group I member 2 (Mus musculus) (UniProt O54915). Briefly: ATG_mPXR_XSP1: Attagene TRANS-FACTORIAL Multi-Species (XSP1) HepG2 Assay for mouse Pregnane X Receptor (PXR) (AID 2283803). The gist of the method:
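Transiently transfected HepG2 cells expressing a receptor-Gal4 chimera drive a GAL4-UAS reporter; 3 nM 6-alpha-fluorotestosterone included. Reporter mRNA read 24 h post-dose by RT-PCR and capillary electrophoresis; gain of signal relative to DMSO.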

For assay [11], the target named is human Thyroid hormone Receptor alpha (TRa), THRA (gene 7067) (UniProt P10827). Briefly: ATG_hTRa_XSP1: Attagene TRANS-FACTORIAL Multi-Species (XSP1) HepG2 Assay for human Thyroid hormone Receptor alpha (TRa) (AID 2283805). The gist of the method:
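Reporter transcripts from the human TRa-Gal4 TRANS unit quantified by RT-PCR, fluorescent labeling and capillary electrophoresis after 24 hours of chemical exposure in transfected HepG2 cells; medium contains 3 nM 6-alpha-fluorotestosterone. Positive direction fit against DMSO.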

In assay [12] the target is zebrafish Thyroid Hormone Receptor alpha (TRa), thraa (gene 30670) (UniProt Q98867). Briefly: ATG_zfTRa_XSP1: Attagene TRANS-FACTORIAL Multi-Species (XSP1) HepG2 Assay for zebrafish Thyroid Hormone Receptor alpha (TRa) (AID 2283807). The gist of the method: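 Reporter transcripts driven by a chimeric zebrafish TRa–Gal4 protein were measured by RT-PCR with fluorescent labelling and capillary electrophoresis. These came from transiently transfected HepG2 cells after 24 h chemical exposure, with 3 nM 6-alpha-fluorotestosterone added; baseline was DMSO.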
Sequence of zebrafish Thyroid Hormone Receptor alpha (TRa), thraa (gene 30670) (Q98867 whole entry, looked up, the tested form may be a part): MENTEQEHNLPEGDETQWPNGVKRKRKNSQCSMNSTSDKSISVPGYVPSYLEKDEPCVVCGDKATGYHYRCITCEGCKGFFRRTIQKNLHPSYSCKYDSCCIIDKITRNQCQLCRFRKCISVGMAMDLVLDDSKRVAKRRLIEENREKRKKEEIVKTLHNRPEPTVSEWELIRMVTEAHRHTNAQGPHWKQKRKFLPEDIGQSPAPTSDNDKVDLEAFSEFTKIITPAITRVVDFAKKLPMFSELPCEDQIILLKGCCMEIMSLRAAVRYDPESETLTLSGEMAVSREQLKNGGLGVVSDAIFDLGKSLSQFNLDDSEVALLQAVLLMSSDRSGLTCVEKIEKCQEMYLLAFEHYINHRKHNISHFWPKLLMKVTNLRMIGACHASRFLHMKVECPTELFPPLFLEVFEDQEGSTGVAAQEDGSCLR

Assay [13] has as its target human Thyroid hormone Receptor beta (TRb), THRB (gene 7068) (UniProt P10828). Briefly: ATG_hTRb_XSP1: Attagene TRANS-FACTORIAL Multi-Species (XSP1) HepG2 Assay for human Thyroid hormone Receptor beta (TRb) (AID 2283808). The gist of the method:
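Readout is reporter mRNA induction measured by RT-PCR, fluorescent labelling and capillary electrophoresis, fitted upward relative to DMSO. Transiently transfected human HepG2 cells expressing NR-Gal4 chimeras were dosed for 24 h, medium containing 3 nM 6-alpha-fluorotestosterone.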

Assay [14] concerns the target zebrafish Thyroid Hormone Receptor beta (TRb), thrb (gene 30607) (UniProt Q9PVE4). Briefly: ATG_zfTRb_XSP1: Attagene TRANS-FACTORIAL Multi-Species (XSP1) HepG2 Assay for zebrafish Thyroid Hormone Receptor beta (TRb) (AID 2283809). The method, boiled down:
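HepG2 cells transiently transfected with multiplexed GAL4-UAS reporter units expressing chimeric zebrafish TRb–Gal4. Dosed 24 h with 3 nM 6-alpha-fluorotestosterone present; reporter mRNA measured by RT-PCR, HpaI digestion and capillary electrophoresis; gain of signal versus DMSO.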

For assay [15], the target named is AR (gene 367) (UniProt P10275). Briefly: ACEA_AR_agonist_80hr: ACEA Biosciences xCELLigence Real-Time Cell Analysis on Androgen Receptor Agonism for Proliferation (AID 2283783).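 Further: hits increase impedance growth signal above DMSO baseline.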 The method, boiled down: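 Eight concentrations, 1:4 serial dilution from a 100 uM final top, in biological duplicate. Impedance-based real-time growth of 22Rv1 cells after overnight baseline, recorded hourly and read at 80 hours. Controls: testosterone, MG132, assay media.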
Sequence of AR (gene 367) (P10275 whole entry, looked up): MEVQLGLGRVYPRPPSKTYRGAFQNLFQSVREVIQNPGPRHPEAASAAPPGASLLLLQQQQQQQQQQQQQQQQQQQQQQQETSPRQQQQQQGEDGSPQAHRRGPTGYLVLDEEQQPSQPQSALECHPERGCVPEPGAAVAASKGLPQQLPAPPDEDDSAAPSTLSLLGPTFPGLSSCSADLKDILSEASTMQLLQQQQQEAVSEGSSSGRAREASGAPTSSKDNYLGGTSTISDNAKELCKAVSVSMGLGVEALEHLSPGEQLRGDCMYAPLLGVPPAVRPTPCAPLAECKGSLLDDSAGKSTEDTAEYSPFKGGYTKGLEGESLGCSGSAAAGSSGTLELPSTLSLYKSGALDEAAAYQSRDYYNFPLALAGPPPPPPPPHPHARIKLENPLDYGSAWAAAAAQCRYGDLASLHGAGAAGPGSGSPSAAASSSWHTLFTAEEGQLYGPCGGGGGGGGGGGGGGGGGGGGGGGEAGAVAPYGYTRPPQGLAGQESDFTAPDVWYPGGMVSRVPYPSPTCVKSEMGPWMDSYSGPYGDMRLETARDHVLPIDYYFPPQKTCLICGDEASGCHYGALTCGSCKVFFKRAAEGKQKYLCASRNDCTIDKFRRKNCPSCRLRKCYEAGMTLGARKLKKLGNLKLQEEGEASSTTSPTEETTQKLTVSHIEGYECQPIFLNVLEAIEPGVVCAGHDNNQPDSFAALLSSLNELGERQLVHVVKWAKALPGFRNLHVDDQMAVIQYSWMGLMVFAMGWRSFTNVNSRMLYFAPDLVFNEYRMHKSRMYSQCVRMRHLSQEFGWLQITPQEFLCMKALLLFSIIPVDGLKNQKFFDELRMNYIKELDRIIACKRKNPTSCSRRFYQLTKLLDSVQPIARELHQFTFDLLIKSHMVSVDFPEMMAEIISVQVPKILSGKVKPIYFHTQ

Assay [16] concerns the target AR (gene 367) (UniProt P10275). Nature of the assay: ACEA_AR_antagonist_80hr: ACEA Biosciences xCELLigence Real-Time Cell Analysis on Androgen Receptor Antagonism for Proliferation (AID 2283787).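 Further: 22Rv1 human prostate cancer cells with growth followed by electrical impedance; hits lower the impedance growth signal relative to DMSO.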 The method, boiled down:
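Impedance-based real-time growth of 22Rv1 prostate cells, read 80 h after dosing. Eight concentrations, 1:4 series, top 100 uM final (0.5% DMSO), n = 2; signal decrease scored against DMSO.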

Assay [17] deals with frog Thyroid hormone Receptor alpha (TRa), thra-a (gene 397942) (UniProt P15204). Briefly: ATG_frTRa_XSP1: Attagene TRANS-FACTORIAL Multi-Species (XSP1) HepG2 Assay for frog Thyroid hormone Receptor alpha (TRa) (AID 2283804). The gist of the method: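 Reporter transcript induction, measured by RT-PCR with 6-FAM labelling and capillary electrophoresis, 24 hr after dosing transiently transfected HepG2 cells expressing a frog TRa-GAL4 fusion; medium contained 3 nM 6-alpha-fluorotestosterone; increase over DMSO scored.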
Sequence of frog Thyroid hormone Receptor alpha (TRa), thra-a (gene 397942) (P15204 whole entry, looked up, the tested form may be a part): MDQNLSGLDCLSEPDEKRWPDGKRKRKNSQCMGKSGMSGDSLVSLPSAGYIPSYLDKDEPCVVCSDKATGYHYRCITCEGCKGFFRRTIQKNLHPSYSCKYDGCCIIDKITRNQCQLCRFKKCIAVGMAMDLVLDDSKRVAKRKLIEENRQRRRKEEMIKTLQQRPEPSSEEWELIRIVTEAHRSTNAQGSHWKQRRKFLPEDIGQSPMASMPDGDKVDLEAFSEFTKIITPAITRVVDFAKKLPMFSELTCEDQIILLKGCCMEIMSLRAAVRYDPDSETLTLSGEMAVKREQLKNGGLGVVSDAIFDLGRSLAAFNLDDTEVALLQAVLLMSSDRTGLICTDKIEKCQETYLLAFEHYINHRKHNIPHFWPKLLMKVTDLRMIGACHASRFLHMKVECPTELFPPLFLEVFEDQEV

Assay [18] is described as follows: ATG_XTT_Cytotoxicity_XSP1: Cytotoxicity Assessment in the Attagene TRANS-FACTORIAL Multi-Species (XSP1) HepG2 Assay (AID 2283810). The method, boiled down:
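XTT viability readout taken at 24 hours post-dosing in HepG2 liver cells co-treated with 3 nM 6-alpha-fluorotestosterone. Signal loss relative to DMSO controls reflects cytotoxicity.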

The structures appear in SMILES notation. Inconclusive results are not listed. Activity calls are given as the source filed them. How the source made its calls: active means hit-call score of the fitted dose curve at least 0.9, where 1 is the maximum; inconclusive means response in the unintended direction; inactive means score below 0.9.

Sequence of zebrafish Thyroid Hormone Receptor beta (TRb), thrb (gene 30607) (Q9PVE4 whole entry, looked up, the tested form may be a part): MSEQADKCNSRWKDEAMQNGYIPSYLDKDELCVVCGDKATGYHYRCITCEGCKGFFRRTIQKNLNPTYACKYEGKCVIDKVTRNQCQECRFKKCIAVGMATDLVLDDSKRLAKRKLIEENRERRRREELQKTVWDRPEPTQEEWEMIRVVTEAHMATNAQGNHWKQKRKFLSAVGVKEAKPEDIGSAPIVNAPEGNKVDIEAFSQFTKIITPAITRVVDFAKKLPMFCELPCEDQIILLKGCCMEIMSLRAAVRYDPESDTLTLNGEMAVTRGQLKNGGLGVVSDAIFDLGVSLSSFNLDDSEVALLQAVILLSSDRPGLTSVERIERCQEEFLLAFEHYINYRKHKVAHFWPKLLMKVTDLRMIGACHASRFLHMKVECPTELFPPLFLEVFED
Sequence of human Thyroid hormone Receptor beta (TRb), THRB (gene 7068) (P10828 whole entry, looked up, the tested form may be a part): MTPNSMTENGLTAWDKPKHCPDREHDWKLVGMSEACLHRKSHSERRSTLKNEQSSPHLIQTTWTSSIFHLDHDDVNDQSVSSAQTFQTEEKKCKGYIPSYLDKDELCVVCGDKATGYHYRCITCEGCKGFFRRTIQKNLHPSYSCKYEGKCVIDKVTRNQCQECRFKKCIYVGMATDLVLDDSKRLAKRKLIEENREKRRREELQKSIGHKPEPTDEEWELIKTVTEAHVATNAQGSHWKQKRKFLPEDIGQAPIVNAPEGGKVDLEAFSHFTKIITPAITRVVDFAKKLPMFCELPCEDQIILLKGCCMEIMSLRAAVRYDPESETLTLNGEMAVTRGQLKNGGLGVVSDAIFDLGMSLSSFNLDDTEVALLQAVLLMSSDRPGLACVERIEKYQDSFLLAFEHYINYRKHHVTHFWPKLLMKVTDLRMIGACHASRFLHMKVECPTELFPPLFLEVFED
Sequence of human Thyroid hormone Receptor alpha (TRa), THRA (gene 7067) (P10827 whole entry, looked up, the tested form may be a part): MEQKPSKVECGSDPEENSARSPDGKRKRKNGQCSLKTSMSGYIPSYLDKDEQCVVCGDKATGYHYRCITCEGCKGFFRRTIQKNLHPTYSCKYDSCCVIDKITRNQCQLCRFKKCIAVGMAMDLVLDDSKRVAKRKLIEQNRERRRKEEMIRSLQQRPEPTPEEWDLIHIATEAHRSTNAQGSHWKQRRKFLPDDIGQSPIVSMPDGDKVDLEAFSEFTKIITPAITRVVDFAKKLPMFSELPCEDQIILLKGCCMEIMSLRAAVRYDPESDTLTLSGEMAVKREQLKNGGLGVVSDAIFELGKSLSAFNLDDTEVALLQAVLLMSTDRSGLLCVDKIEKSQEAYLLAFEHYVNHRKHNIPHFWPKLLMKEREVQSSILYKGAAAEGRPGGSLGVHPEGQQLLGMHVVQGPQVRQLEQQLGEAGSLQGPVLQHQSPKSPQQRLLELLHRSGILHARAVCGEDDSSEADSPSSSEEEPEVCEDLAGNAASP
Sequence of Nuclear receptor subfamily 1 group I member 2 (Mus musculus) (O54915 whole entry, looked up, the tested form may be a part): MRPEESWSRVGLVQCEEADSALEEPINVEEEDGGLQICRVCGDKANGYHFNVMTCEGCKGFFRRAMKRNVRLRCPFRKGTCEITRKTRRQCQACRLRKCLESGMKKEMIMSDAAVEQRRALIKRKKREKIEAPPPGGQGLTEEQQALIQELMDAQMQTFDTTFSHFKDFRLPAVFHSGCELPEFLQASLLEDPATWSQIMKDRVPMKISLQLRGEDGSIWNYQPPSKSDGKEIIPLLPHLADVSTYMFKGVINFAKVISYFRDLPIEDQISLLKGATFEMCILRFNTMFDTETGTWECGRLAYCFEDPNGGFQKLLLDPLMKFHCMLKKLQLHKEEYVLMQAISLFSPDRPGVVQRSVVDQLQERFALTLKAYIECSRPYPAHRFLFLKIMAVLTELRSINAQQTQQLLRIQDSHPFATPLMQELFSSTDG

Consider `O=C(c1ccccc1)c1ccc(O)cc1O`, for which the concentration at half-maximal activity (AC50) in assay [1] was 3.15 µM (active); in assay [2], 2.24 µM (active). Besides, the result in [3], in [4], in [5], in assay [6], in assay [7] and in [8] was inactive. Besides, the result in [9], in assay [10], in assay [11], in assay [12], in assay [13] and in [14] was inactive.

Turning to `C[C@]12CC[C@H]3C(=CCc4cc(O)ccc43)[C@@H]1CCC2=O`, the results for the AC50 (in assay [2]; with AR (gene 367) [16]) were 0.00594 µM (active) and 0.687 µM (active), respectively. Moreover, the molecule was called inactive (with AR (gene 367) [15]; in assay [5]; in [6]; in assay [17]; in assay [11]; in [12]). The molecule was called inactive in assay [13], in assay [14] and in [18].
